Test results from PubChem BioAssay AID1159580 (chemical genetic matrix, 2015).
Where “and” joins values, the source holds several entries; their conditions need not be identical. Identical values can stand only once. The whole screen tested about 5,500 compounds, of which about 2,000 (36%) were called active. About 18% were inconclusive and are not listed. No stated cut-off is given here; in the data, active means normalized growth mostly below about 0.91 (no sharp cut-off); inconclusive means no clear call, values can overlap the other calls; inactive means mostly above about 0.92. Some of the results follow.

Assay: chemical genetic growth profiling, strain panel (AID 1159580);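 further: tested at 20 µM; growth read once vehicle control cultures reached saturation at 30 °C; 1 = growth at the plate median or of vehicle wells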
Details: S. cerevisiae deletion strains, growth OD

Measured: normalized growth

C=C(CC)C(=O)c1ccc(OCC(=O)O)c(Cl)c1Cl
active: locus YDL185W, strain tfp1, stronger effect = lower value 0.882 | locus YIL125W, strain kgd1, stronger effect = lower value 0.927 | locus YJR066W, strain TOR1, stronger effect = lower value 0.708 | locus YKL068W, stronger effect = lower value 0.91 | locus YLR113W, strain HOG1, stronger effect = lower value 0.551 | locus YNL183C, strain NPR1, stronger effect = lower value 0.828 | locus YNL271C, strain bni1, stronger effect = lower value 0.917 | locus YPR141C, strain kar3, stronger effect = lower value 0.902
inactive: locus YAL013W, strain DEP1, stronger effect = lower value 0.984 | locus YAL021C, strain ccr4, stronger effect = lower value 1 | locus YAL026C, strain drs2, stronger effect = lower value 0.98 | locus YAL030W, strain snc1, stronger effect = lower value 1.01 | locus YBL061C, strain skt5, stronger effect = lower value 1 | locus YBR009C, strain hhf1, stronger effect = lower value 1.01 | locus YBR021W, strain FUR4, stronger effect = lower value 1.02 | locus YBR023C, strain chs3, stronger effect = lower value 1.03 | locus YBR171W, strain sec66, stronger effect = lower value 1.01 | locus YBR229C, strain ROT2, stronger effect = lower value 0.951 | locus YBR231C, strain swc5, stronger effect = lower value 0.972 | locus YBR279W, strain paf1, stronger effect = lower value 1.01 | locus YCL011C, strain gbp2, stronger effect = lower value 1.03 | locus YCL016C, strain dcc1, stronger effect = lower value 1.04 | locus YCL029C, strain bik1, stronger effect = lower value 0.973 | locus YCL061C, strain MRC1, stronger effect = lower value 1.03 | locus YCL069W, strain vba3, stronger effect = lower value 1 | locus YCR088W, strain abp1, stronger effect = lower value 1.01 | locus YDL005C, strain med2, stronger effect = lower value 0.999 | locus YDL035C, strain GPR1, stronger effect = lower value 0.988 | locus YDL040C, strain nat1, stronger effect = lower value 0.994 | locus YDL074C, strain BRE1, stronger effect = lower value 0.986 | locus YDL101C, strain DUN1, stronger effect = lower value 0.983 | locus YDL134C, strain PPH21, stronger effect = lower value 0.972 | locus YDL192W, strain arf1, stronger effect = lower value 0.972 | locus YDR001C, strain nth1, stronger effect = lower value 1 | locus YDR069C, strain doa4, stronger effect = lower value 0.99 | locus YDR101C, strain arx1, stronger effect = lower value 0.92 | locus YDR137W, strain rgp1, stronger effect = lower value 1.01 | locus YDR150W, strain NUM1, stronger effect = lower value 0.976 | locus YDR159W, strain sac3, stronger effect = lower value 0.955 | locus YDR162C, strain NBP2, stronger effect = lower value 0.966 | locus YDR195W, strain ref2 0.974 | locus YDR297W, strain sur2, stronger effect = lower value 1.02 | locus YDR318W, strain mcm21, stronger effect = lower value 0.992 | locus YDR334W, strain swr1, stronger effect = lower value 1 | locus YDR335W, strain msn5, stronger effect = lower value 1.01 | locus YDR388W, stronger effect = lower value 0.972 | locus YDR392W, strain spt3, stronger effect = lower value 0.948 | locus YDR502C, strain sam2, stronger effect = lower value 0.984 | locus YEL003W, strain gim4, stronger effect = lower value 0.985 | locus YEL037C, strain rad23, stronger effect = lower value 1 | locus YEL061C, strain CIN8 (second series), stronger effect = lower value 1 | locus YEL061C, strain CIN8, stronger effect = lower value 0.996 | locus YER015W, strain faa2, stronger effect = lower value 0.993 | locus YER016W, strain bim1, stronger effect = lower value 0.993 | locus YER110C, stronger effect = lower value 0.963 | locus YER111C, strain swi4, stronger effect = lower value 1 | locus YER155C, strain BEM2 (second series), stronger effect = lower value 0.997 | locus YER155C, strain BEM2, stronger effect = lower value 0.998 | locus YER167W, strain BCK2, stronger effect = lower value 1 | locus YFR010W, strain ubp6, stronger effect = lower value 1.01 | locus YGL078C, strain dbp3, stronger effect = lower value 0.954 | locus YGL086W, strain mad1, stronger effect = lower value 0.977 | locus YGL167C, strain pmr1, stronger effect = lower value 1.01 | locus YGL173C, strain kem1, stronger effect = lower value 1 | locus YGL227W, strain vid30, stronger effect = lower value 1.01 | locus YGL240W, strain doc1, stronger effect = lower value 1.02 | locus YGL248W, strain PDE1, stronger effect = lower value 0.985 | locus YGL253W, strain hxk2, stronger effect = lower value 0.988 | locus YGR078C, strain PAC10, stronger effect = lower value 0.964 | locus YGR135W, strain pre9, stronger effect = lower value 1.05 | locus YGR229C, strain SMI1, stronger effect = lower value 1 | locus YGR252W, strain gcn5, stronger effect = lower value 1.2 | locus YHR013C, strain ard1, stronger effect = lower value 1.04 | locus YHR027C, strain rpn1, stronger effect = lower value 1.02 | locus YHR030C, strain SLT2, stronger effect = lower value 0.985 and 0.868 | locus YHR079C, strain IRE1 (second series), stronger effect = lower value 0.982 | locus YHR079C, strain IRE1, stronger effect = lower value 0.869 | locus YHR094C, strain hxt1, stronger effect = lower value 0.955 | locus YHR129C, strain ARP1, stronger effect = lower value 0.977 | locus YHR142W, strain chs7, stronger effect = lower value 1.04 | locus YHR200W, strain rpn10, stronger effect = lower value 0.984 | locus YIL066C, strain RNR3, stronger effect = lower value 0.968 | locus YIL073C, strain SPO22, stronger effect = lower value 0.995 | locus YIR030C, strain dcg1, stronger effect = lower value 0.993 | locus YJL092W, strain hpr5, stronger effect = lower value 1.01 | locus YJL095W, strain BCK1 (second series), stronger effect = lower value 1.03 | locus YJL115W, strain asf1, stronger effect = lower value 1 | locus YJL129C, strain trk1, stronger effect = lower value 1.02 | locus YJL134W, strain LCB3, stronger effect = lower value 0.983 | locus YJL154C, strain vps35, stronger effect = lower value 0.997 | locus YJL164C, strain tpk1, stronger effect = lower value 1.03 | locus YJL166W, strain qcr8, stronger effect = lower value 1.05 | locus YJL168C, strain set2, stronger effect = lower value 0.971 | locus YJL187C, strain SWE1 (second series), stronger effect = lower value 0.968 | locus YJL187C, strain SWE1, stronger effect = lower value 1 | locus YJR043C, strain POL32, stronger effect = lower value 0.981 | locus YJR075W, strain HOC1, stronger effect = lower value 0.982 | locus YKL009W, strain mrt4, stronger effect = lower value 0.923 | locus YKL085W, strain MDH1 (second series), stronger effect = lower value 0.938 | locus YKL085W, strain MDH1, stronger effect = lower value 0.938 | locus YKL160W, strain elf1, stronger effect = lower value 1.06 | locus YKR001C, strain vps1, stronger effect = lower value 0.906 | locus YKR026C, strain gcn3, stronger effect = lower value 1 | locus YKR091W, strain srl3, stronger effect = lower value 1.01 | locus YLL001W, strain dnm1, stronger effect = lower value 1.05 | locus YLL026W, stronger effect = lower value 1.01 | locus YLL041C, strain sdh2, stronger effect = lower value 1 | locus YLR027C, strain aat2, stronger effect = lower value 0.995 | locus YLR039C, strain RIC1, stronger effect = lower value 0.91 | locus YLR058C, strain SHM2, stronger effect = lower value 0.972 | locus YLR102C, strain apc9, stronger effect = lower value 0.972 | locus YLR221C, strain rsa3, stronger effect = lower value 1.04 | locus YLR258W, strain gsy2, stronger effect = lower value 1.02 | locus YLR262C, strain YPT6 (second series), stronger effect = lower value 1.01 | locus YLR262C, strain YPT6, stronger effect = lower value 0.873 | locus YLR268W, strain sec22, stronger effect = lower value 0.99 | locus YLR320W, strain mms22, stronger effect = lower value 1.08 | locus YLR330W, strain CHS5, stronger effect = lower value 0.978 | locus YLR342W, strain FKS1 (second series), stronger effect = lower value 0.983 | locus YLR342W, strain FKS1, stronger effect = lower value 1.01 | locus YLR357W, strain rsc2, stronger effect = lower value 0.995 | locus YLR370C, strain arc18, stronger effect = lower value 1.02 | locus YLR371W, strain rom2, stronger effect = lower value 0.953 | locus YLR384C, strain iki3, stronger effect = lower value 1.01 | locus YLR418C, strain cdc73, stronger effect = lower value 1 | locus YML016C, strain PPZ1, stronger effect = lower value 0.982 | locus YML032C, strain rad52, stronger effect = lower value 0.962 | locus YML120C, strain ndi1, stronger effect = lower value 1.05 | locus YML124C, strain tub3, stronger effect = lower value 0.98 | locus YMR058W, strain fet3, stronger effect = lower value 1 | locus YMR078C, strain ctf18, stronger effect = lower value 0.962 | locus YMR125W, strain sto1, stronger effect = lower value 1.02 | locus YMR129W, stronger effect = lower value 1.01 | locus YMR205C, strain PFK2, stronger effect = lower value 1.06 | locus YMR223W, strain ubp8, stronger effect = lower value 1.02 | locus YMR231W, strain pep5, stronger effect = lower value 0.978 | locus YMR307W, strain GAS1, stronger effect = lower value 1 | locus YNL067W, strain RPL9B, stronger effect = lower value 0.986 | locus YNL071W, strain lat1, stronger effect = lower value 1.01 | locus YNL209W, strain ssb2, stronger effect = lower value 1.02 | locus YNL233W, strain BNI4, stronger effect = lower value 0.988 | locus YNL248C, strain rpa49, stronger effect = lower value 1.01 | locus YNL250W, strain rad50, stronger effect = lower value 0.913 | locus YNL298W, strain CLA4, stronger effect = lower value 0.912 | locus YNL307C, strain MCK1, stronger effect = lower value 0.98 | locus YNL322C, strain KRE1 (second series), stronger effect = lower value 1.02 | locus YNR049C, strain mso1, stronger effect = lower value 1.01 | locus YNR052C, strain pop2, stronger effect = lower value 0.981 | locus YOL006C, strain TOP1, stronger effect = lower value 1 | locus YOL012C, strain htz1 1.29 | locus YOL147C, strain pex11, stronger effect = lower value 0.99 | locus YOR001W, strain rrp6, stronger effect = lower value 0.948 | locus YOR061W, strain CKA2, stronger effect = lower value 0.964 | locus YOR069W, strain VPS5, stronger effect = lower value 0.988 | locus YOR070C, strain gyp1, stronger effect = lower value 1.04 | locus YOR080W, strain dia2, stronger effect = lower value 1.01 | locus YOR083W, strain WHI5, stronger effect = lower value 1.05 | locus YOR106W, strain vam3, stronger effect = lower value 1.04 | locus YOR136W, strain idh2, stronger effect = lower value 0.979 | locus YOR144C, strain elg1, stronger effect = lower value 0.989 | locus YOR184W, strain ser1, stronger effect = lower value 0.991 | locus YOR231W, strain MKK1, stronger effect = lower value 0.909 | locus YOR265W, strain rbl2, stronger effect = lower value 1.01 | locus YOR270C, strain vph1, stronger effect = lower value 1.08 | locus YOR290C, strain snf2, stronger effect = lower value 1.01 | locus YOR316C, strain cot1, stronger effect = lower value 0.96 | locus YPL051W, strain arl3, stronger effect = lower value 0.992 | locus YPL078C, strain atp4, stronger effect = lower value 1.04 | locus YPL106C, strain sse1, stronger effect = lower value 1.01 | locus YPL240C, strain hsp82, stronger effect = lower value 1.02 | locus YPL241C, strain CIN2, stronger effect = lower value 0.983 | locus YPL256C, strain CLN2, stronger effect = lower value 0.899 | locus YPR119W, strain clb2, stronger effect = lower value 0.973 | locus YPR163C, strain tif3, stronger effect = lower value 0.981 | locus YPR167C, strain met16, stronger effect = lower value 0.989 | strain wtn01, stronger effect = lower value 0.997
1 (inactive) and 0.835 (active): locus YJL095W, strain BCK1, stronger effect = lower value
